Data published in PubChem BioAssay AID1159580 (chemical genetic matrix, 2015).
Screen size: about 5,500 compounds; about 2,000 (36%) were called active. About 18% were inconclusive and are not listed. No stated cut-off is given here; in the data, active means normalized growth mostly below about 0.91 (no sharp cut-off); inconclusive means no clear call, values can overlap the other calls; inactive means mostly above about 0.92. The list shows a part of the results.

Assay: chemical genetic growth profiling, strain panel (AID 1159580);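 further: tested at 20 µM; growth read once vehicle control cultures reached saturation at 30 °C; 1 = growth at the plate median or of vehicle wells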
Settings: S. cerevisiae deletion strains, growth OD

Measured: normalized growth

NC(=NCCCC(N)C(=O)O)N[N+](=O)[O-] (stereo not drawn)
inactive: locus YAL040C, strain CLN3, stronger effect = lower value 0.999 | locus YCL061C, strain MRC1 (second series), stronger effect = lower value 1 | locus YDR363W, strain ESC2, stronger effect = lower value 1.03 | locus YER002W, strain NOP16, stronger effect = lower value 1 | locus YGR229C, strain SMI1, stronger effect = lower value 1.02 | locus YJR075W, strain HOC1, stronger effect = lower value 1.02 | locus YMR263W, strain SAP30, stronger effect = lower value 1 | locus YMR307W, strain GAS1, stronger effect = lower value 1 | locus YNL128W, strain TEP1, stronger effect = lower value 1.02 | locus YNL175C, strain NOP13, stronger effect = lower value 1 | locus YNL197C, strain WHI3, stronger effect = lower value 1.01 | locus YNL224C, strain SQS1, stronger effect = lower value 1.01 | locus YOR083W, strain WHI5 (second series), stronger effect = lower value 1.02
